NALP1 inh – NALP1 inhibition; AID 2071; inhibition, % at 10 µM; 0.61% of 280,000 active; S. cerevisiae NALP1/ASC/caspase-1 growth, X-gal OD620, 72 h; in the data active = inhibition mostly above about 24%, no sharp cut-off; inactive = mostly below about 32%
APOBEC3A inh – human APOBEC3A DNA deaminase inhibition. P31941. recombinant A3A, FAM/TAMRA ssDNA deamination fluorescence. inhibition, % at 20 µM. 0.41% of 330,000 active. AID 493011;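 active = at least 40% inhibition at 20 µM here, with at most 30% in a related deaminase screen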;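 note: plate controls were A3A with DMSO for no effect and wells lacking A3A enzyme for full effect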
Target sequence (P31941 whole entry, looked up): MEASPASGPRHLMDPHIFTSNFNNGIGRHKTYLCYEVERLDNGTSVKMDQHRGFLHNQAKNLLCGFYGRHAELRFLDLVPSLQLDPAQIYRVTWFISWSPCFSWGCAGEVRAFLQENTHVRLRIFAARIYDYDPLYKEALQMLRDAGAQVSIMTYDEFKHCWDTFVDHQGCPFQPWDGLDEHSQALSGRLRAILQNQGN
APOBEC3G inh – blocks human APOBEC3G single-stranded DNA deamination. inhibition, % at 20 µM. Q9HC16. recombinant A3G, ssDNA deamination FAM/TAMRA fluorescence. AID 493012. 0.28% of 330,000 active;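 active = inhibition of at least 40% at 20 µM, with no more than 30% in the related APOBEC3A deaminase screen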;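 note: plate controls were DMSO wells with A3G for no effect and wells lacking A3G enzyme for full effect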
Target sequence (Q9HC16 whole entry, looked up): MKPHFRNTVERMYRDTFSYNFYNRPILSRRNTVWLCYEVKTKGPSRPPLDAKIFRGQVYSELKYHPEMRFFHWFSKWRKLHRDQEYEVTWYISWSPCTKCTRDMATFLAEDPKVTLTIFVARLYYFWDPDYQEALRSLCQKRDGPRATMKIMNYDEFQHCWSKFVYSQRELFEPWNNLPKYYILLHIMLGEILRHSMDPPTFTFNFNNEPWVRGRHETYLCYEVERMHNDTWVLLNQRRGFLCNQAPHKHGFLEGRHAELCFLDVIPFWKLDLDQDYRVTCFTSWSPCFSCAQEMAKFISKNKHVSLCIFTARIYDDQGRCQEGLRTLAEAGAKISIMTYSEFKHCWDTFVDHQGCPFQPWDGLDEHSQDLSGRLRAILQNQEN
PolyA inh – blocks polyadenylation in yeast reporter cells | activity score, % at 12 µM | AID 1875 | S. cerevisiae SKY197-pL101 polyadenylation reporter, beta-gal luminescence; efflux-impaired pdr1/pdr3 knockout yeast; score 100 = 6 SD above DMSO | 0.02% of 300,000 active;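 active = lowest replicate activity score at least 50, where 100 means six control SD above control mean; inconclusive = lowest score under 50 but half or more replicates reach 50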;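 note: yeast exposed to compound for 9 h at 30 °C; higher score means more reporter readthrough which indicates perturbed polyadenylation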
APOBEC3A confirm – APOBEC3A (human) deaminase inhibition, confirmed. 63% of 1,400 active. recombinant A3A, ssDNA deaminase UDG fluorescence assay. shares compounds with APOBEC3A inh. inhibition, % at 20 µM. AID 493151;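 active = inhibition reaching a set limit, 80% of the first screen's cutoff, at 20 µM in any replicate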;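 note: plate controls were DMSO wells with A3A for no effect and wells lacking A3A enzyme for full effect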
UDG ctr A3A – counter-screen for APOBEC3A inhibitors: UDG; shares compounds with APOBEC3A inh; UDG counterscreen, FAM/TAMRA uracil oligo fluorescence; inhibition, % at 20 µM; 1,000 tested, under 10 active; call rule not given here
* marks the source's active call; other numbers are inactive results. Shown are actives, neighbours in structure and some others; about 1.2% of the full set was active somewhere.

What do the screens show for `Cc1cccc(C(=O)Nc2ccc(S(=O)(=O)N3CCOCC3)cc2C)c1`?
NALP1 inh: 9.9; APOBEC3A inh: 43.3*; APOBEC3G inh: 13.4; PolyA inh: -10.9; APOBEC3A confirm: 52.2*; UDG ctr A3A: -0.5

Results for Cc1[nH]c(=O)c(C#N)c2c1CCCC2 ?
NALP1 inh: 33.3; APOBEC3A inh: 3.6; APOBEC3G inh: 5.1; PolyA inh: 9.8

Results for COc1ccc(CCCC(=O)NCCc2ccccc2)c(C)c1 ?
NALP1 inh: 6.4; APOBEC3A inh: 40.8*; APOBEC3G inh: 6.5; PolyA inh: 22.8; APOBEC3A confirm: 11.7

How did COc1cc(C(CC(=O)N2CCCC2)c2c(OC)cc(OC)c3c(-c4ccccc4)cc(=O)oc23)cc(OC)c1OC (stereo not given) do in these assays?
NALP1 inh: 2.5; APOBEC3A inh: 43.2*; APOBEC3G inh: 6.6; PolyA inh: -6.9; APOBEC3A confirm: 30.4

Results for COc1ccc(OC)c(NC(=O)CCN2CCN(CCO)CC2)c1 ?
NALP1 inh: -5.5; APOBEC3A inh: -1.8; APOBEC3G inh: -1.3; PolyA inh: 12.2

Results for Cc1ccc(C)c(Sc2ccc(NC(=O)CCl)cc2)c1 ?
APOBEC3A inh: 1.1; APOBEC3G inh: 6.0; PolyA inh: -63.8

What do the screens show for `CCOC(=O)c1c(O)c(O)c(C(=O)OCC)n1-c1ccccc1`?
NALP1 inh: 4.6; APOBEC3A inh: -1.4; APOBEC3G inh: 6.0; PolyA inh: -13.2

How did Cc1ccc(OCc2ccoc2C(=O)O)cc1C do in these assays?
NALP1 inh: 17.0; APOBEC3A inh: 41.6*; APOBEC3G inh: 11.0; PolyA inh: -9.1; APOBEC3A confirm: 37.4*; UDG ctr A3A: 1.3

What do the screens show for `CCOC(=O)c1ccc2c(c1)[n+](CC)c(C)n2-c1ccccc1`?
NALP1 inh: -7.0; APOBEC3A inh: 75.3*; APOBEC3G inh: 25.6; PolyA inh: -13.4; APOBEC3A confirm: 85.1*; UDG ctr A3A: 2.2

How did Cc1cc(C(=O)CSc2nnc(C3CC3)n2C2CC2)c(C)n1C(C)C do in these assays?
APOBEC3A inh: -4.6; APOBEC3G inh: -6.2

How did Cc1cccc(C)c1NC(=O)C1c2cccc[n+]2CC(=O)N1Cc1ccc2c(c1)OCO2 (stereo not given) do in these assays?
NALP1 inh: 8.2; APOBEC3A inh: 14.3; APOBEC3G inh: 3.5; PolyA inh: 13.3

How did COC(=O)CCC(=O)OC1(C)C(=O)C2=COC(c3ccc(OC)cc3)=CC2=C(Br)C1=O (stereo not given) do in these assays?
NALP1 inh: -18.2; APOBEC3A inh: 45.7*; APOBEC3G inh: 11.6; PolyA inh: -5.4; APOBEC3A confirm: 28.9

How did Cc1ccccc1NC(=O)C1c2cccc[n+]2CC(=O)N1c1c(C)cccc1C (stereo not given) do in these assays?
NALP1 inh: -0.6; APOBEC3A inh: 40.4*; APOBEC3G inh: 17.2; PolyA inh: -3.9; APOBEC3A confirm: 18.1

How did COc1ccc(NC(=O)/C(C#N)=C/c2ccc(Br)o2)cc1 do in these assays?
NALP1 inh: 30.4; APOBEC3A inh: 67.2*; APOBEC3G inh: 27.4; PolyA inh: 10.2; APOBEC3A confirm: 58.2*

How did CC1CC(c2ccccc2)=Nc2ccccc2N1 (stereo not given) do in these assays?
NALP1 inh: 7.5; APOBEC3A inh: -2.4; APOBEC3G inh: -4.5; PolyA inh: -3.2

What do the screens show for `O=C(NNC(=S)NC(=O)c1ccccc1)c1cccnc1`?
NALP1 inh: -6.9; APOBEC3A inh: -9.6; APOBEC3G inh: 5.9; PolyA inh: 19.0

How did CCN(C(=O)C1CCN(S(=O)(=O)c2cccc3nonc23)CC1)c1ccccc1 do in these assays?
NALP1 inh: -7.6; APOBEC3A inh: 1.4; APOBEC3G inh: 8.7; PolyA inh: 4.3

Results for CCN1C(=NCCc2c[nH]c3ccccc23)N[C@@H](c2ccccc2)[C@H](C(=O)OC)[C@H]1C ?
NALP1 inh: 20.1; APOBEC3A inh: 51.0*; APOBEC3G inh: 4.5; PolyA inh: 1.3; APOBEC3A confirm: 45.0*; UDG ctr A3A: -1.8

Results for Nc1ccccc1N=c1ssnc1Cl ?
NALP1 inh: 11.8

Results for COc1ccc(S(=O)(=O)N2CCN(C(=O)CN3C(=O)NC4(CCCC4)C3=O)CC2)cc1 ?
NALP1 inh: 9.6; APOBEC3A inh: 12.4; APOBEC3G inh: -0.1; PolyA inh: 3.8

What do the screens show for `COc1ccc(C(CC(=O)N2CCCCC2)c2c(OC)cc(OC)c3c(-c4ccccc4)cc(=O)oc23)cc1` (stereo not given)?
NALP1 inh: -2.8; APOBEC3A inh: 71.6*; APOBEC3G inh: 22.4; PolyA inh: 0.3; APOBEC3A confirm: 73.5*; UDG ctr A3A: 3.7

How did Cc1ccc(S(=O)(=O)Nc2ccc(Nc3ccccc3)cc2)cc1 do in these assays?
NALP1 inh: 21.7; APOBEC3A inh: -0.3; APOBEC3G inh: -3.1; PolyA inh: -10.9

Results for CCOc1ccc(NC(=O)C2CC(=O)N(Cc3ccco3)C2)cc1 (stereo not given) ?
APOBEC3A inh: -3.8; APOBEC3G inh: -3.0

Results for O=C1Nc2ccccc2/C1=N/c1sc2c(c1C(=O)NCCc1ccccc1)CCCC2 ?
NALP1 inh: -6.6; APOBEC3A inh: 43.8*; APOBEC3G inh: -1.7; PolyA inh: -6.8; APOBEC3A confirm: -3.9; UDG ctr A3A: 0.9

What do the screens show for `CSc1cccc(NC(=O)C2CC(=O)N(Cc3ccccc3)C2)c1` (stereo not given)?
NALP1 inh: 16.7; APOBEC3A inh: 52.0*; APOBEC3G inh: 27.8; PolyA inh: 15.8; APOBEC3A confirm: -1.0

What do the screens show for `CC(C)CCNC(=O)c1cc(-c2ccco2)nc2ccccc12`?
NALP1 inh: 14.4; APOBEC3A inh: -0.8; APOBEC3G inh: -0.4; PolyA inh: -17.4

What do the screens show for `O=C(OCC(=O)N1CCN(S(=O)(=O)c2ccc(Cl)cc2)CC1)c1cccc(OC(F)F)c1`?
APOBEC3A inh: 1.9; APOBEC3G inh: -9.8; PolyA inh: -3.5

How did CCn1nc(NC(C)=O)c2cc3cccc(C)c3nc21 do in these assays?
NALP1 inh: 4.1; APOBEC3A inh: 76.5*; APOBEC3G inh: 14.1; PolyA inh: -7.3; APOBEC3A confirm: 64.5*; UDG ctr A3A: -3.5

Results for O=C(Nc1ccc2c(c1)OCO2)c1cnc(Cl)c(Cl)c1 ?
APOBEC3A inh: -4.5; APOBEC3G inh: -7.6

Compound activity from PubChem.
